Target: POU1 (OCT1 POU domain) (human, UniProt P14859 260-458)
Assay: EMSA-SELEX-seq; no BOB1; 20 mM Tris-HCl pH 7.6, 140 mM NaCl, 10% glycerol, 0.5 mM EDTA, 0.05% Triton X-100, 0.1 mg/mL BSA, 0.1 mg/mL poly(dI-dC), 5 mM DTT, room temperature, 20 min; high values mean tight binding
Conditions: protein: recombinant; dsDNA, one strand shown
Outline: (§1)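 In this selection, tagged POU-domain proteins from E. coli BL21, purified under denaturing conditions and renatured, were bound to a PCR-amplified double-stranded random 35-nt library with or without coactivator protein. Reactions held 30 ng protein, 300 ng library and, where used, 28 ng coactivator protein in 20 μL Tris–HCl pH 7.6 binding buffer for 20 min at RT. Complex bands were cut from native 6% PAGE, eluted and PCR-amplified over four rounds, then Illumina-sequenced, and binding preference is the percentage of sequenced 8-mers matching a motif pattern.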

Sequence of POU1 (OCT1 POU domain) (P14859 260-458): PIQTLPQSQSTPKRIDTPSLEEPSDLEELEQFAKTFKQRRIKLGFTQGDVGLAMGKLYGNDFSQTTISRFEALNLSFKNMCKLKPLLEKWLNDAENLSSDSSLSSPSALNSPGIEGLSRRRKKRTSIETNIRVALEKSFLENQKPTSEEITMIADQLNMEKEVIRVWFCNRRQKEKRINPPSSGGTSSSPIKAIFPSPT

Row | Sequence | binding signal
1 | AGCCCAAA | 0.0164 % of ANNNNAAN 8-mers
2 | AAACAAAA | 0.156 % of ANNNNAAN 8-mers
3 | ACGCAAAT | 0.564 % of ANNNNAAN 8-mers
4 | AACCGAAC | 0.013 % of ANNNNAAN 8-mers
5 | AAGACAAA | 0.0538 % of ANNNNAAN 8-mers
6 | ATCGTAAT | 0.085 % of ANNNNAAN 8-mers
7 | AATCTAAG | 0.0553 % of ANNNNAAN 8-mers
8 | ATATTAAA | 0.297 % of ANNNNAAN 8-mers
9 | ATGTGAAG | 0.0484 % of ANNNNAAN 8-mers
10 | AGAGGAAA | 0.069 % of ANNNNAAN 8-mers
11 | ACTTAAAG | 0.0328 % of ANNNNAAN 8-mers
12 | AATCGAAA | 0.0622 % of ANNNNAAN 8-mers
13 | AAGAGAAT | 0.0728 % of ANNNNAAN 8-mers
14 | ACGGGAAG | 0.0332 % of ANNNNAAN 8-mers
15 | AGGTCAAT | 0.0557 % of ANNNNAAN 8-mers
16 | AAATTAAC | 0.334 % of ANNNNAAN 8-mers
17 | ATTGGAAC | 0.0313 % of ANNNNAAN 8-mers
18 | ACCCTAAA | 0.0137 % of ANNNNAAN 8-mers
19 | ATCGCAAT | 0.0336 % of ANNNNAAN 8-mers
20 | ACGGAAAG | 0.0397 % of ANNNNAAN 8-mers

Row | Sequence | binding signal
21 | ATGAAAAG | 0.135 % of ANNNNAAN 8-mers
22 | AGTACAAC | 0.0164 % of ANNNNAAN 8-mers
23 | AAGTAAAG | 0.0545 % of ANNNNAAN 8-mers
24 | ATTCTAAC | 0.0503 % of ANNNNAAN 8-mers
25 | AAGAGAAG | 0.0339 % of ANNNNAAN 8-mers
26 | ACATTAAA | 0.104 % of ANNNNAAN 8-mers
27 | AACGTAAT | 0.077 % of ANNNNAAN 8-mers
28 | AGATCAAT | 0.0465 % of ANNNNAAN 8-mers
29 | ACGGAAAA | 0.0515 % of ANNNNAAN 8-mers
30 | AACCAAAC | 0.0248 % of ANNNNAAN 8-mers
31 | ACGTGAAA | 0.0374 % of ANNNNAAN 8-mers
32 | ACTTCAAG | 0.0194 % of ANNNNAAN 8-mers
33 | ATACGAAC | 0.0343 % of ANNNNAAN 8-mers
34 | AGGCAAAC | 0.0866 % of ANNNNAAN 8-mers
35 | AGCAGAAT | 0.0435 % of ANNNNAAN 8-mers
36 | AACAGAAA | 0.042 % of ANNNNAAN 8-mers
37 | ACACGAAA | 0.0332 % of ANNNNAAN 8-mers
38 | AGGTAAAT | 0.379 % of ANNNNAAN 8-mers
39 | ACGGCAAC | 0.0141 % of ANNNNAAN 8-mers

Target: T1, POU2 (OCT2 POU domain) (human, UniProt P09086 175-386)
T1 sequence: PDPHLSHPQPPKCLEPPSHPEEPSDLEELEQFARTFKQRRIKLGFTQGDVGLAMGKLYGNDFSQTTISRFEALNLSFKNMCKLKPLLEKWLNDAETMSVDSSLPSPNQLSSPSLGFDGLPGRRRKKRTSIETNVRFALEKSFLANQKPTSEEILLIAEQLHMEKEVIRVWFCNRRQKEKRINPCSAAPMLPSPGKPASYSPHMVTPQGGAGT
Assay: as above
Conditions: protein: recombinant; dsDNA, one strand shown
Outline: as §1

Row | Sequence | binding signal
40 | AGCCCAAA | 0.0207 % of ANNNNAAN 8-mers
41 | AAACAAAA | 0.115 % of ANNNNAAN 8-mers
42 | ACGCAAAT | 0.409 % of ANNNNAAN 8-mers
43 | AACCGAAC | 0.0173 % of ANNNNAAN 8-mers
44 | AAGACAAA | 0.0472 % of ANNNNAAN 8-mers
45 | ATCGTAAT | 0.108 % of ANNNNAAN 8-mers
46 | AATCTAAG | 0.0587 % of ANNNNAAN 8-mers
47 | ATATTAAA | 0.365 % of ANNNNAAN 8-mers
48 | ATGTGAAG | 0.0627 % of ANNNNAAN 8-mers
49 | AGAGGAAA | 0.0667 % of ANNNNAAN 8-mers
50 | ACTTAAAG | 0.0437 % of ANNNNAAN 8-mers
51 | AATCGAAA | 0.0512 % of ANNNNAAN 8-mers
52 | AAGAGAAT | 0.0806 % of ANNNNAAN 8-mers
53 | ACGGGAAG | 0.0339 % of ANNNNAAN 8-mers
54 | AGGTCAAT | 0.0662 % of ANNNNAAN 8-mers
55 | AAATTAAC | 0.33 % of ANNNNAAN 8-mers
56 | ATTGGAAC | 0.0426 % of ANNNNAAN 8-mers
57 | ACCCTAAA | 0.0173 % of ANNNNAAN 8-mers
58 | ATCGCAAT | 0.0391 % of ANNNNAAN 8-mers
59 | ACGGAAAG | 0.0443 % of ANNNNAAN 8-mers

Row | Sequence | binding signal
60 | ATGAAAAG | 0.106 % of ANNNNAAN 8-mers
61 | AGTACAAC | 0.0173 % of ANNNNAAN 8-mers
62 | AAGTAAAG | 0.0541 % of ANNNNAAN 8-mers
63 | ATTCTAAC | 0.0495 % of ANNNNAAN 8-mers
64 | AAGAGAAG | 0.0403 % of ANNNNAAN 8-mers
65 | ACATTAAA | 0.125 % of ANNNNAAN 8-mers
66 | AACGTAAT | 0.0823 % of ANNNNAAN 8-mers
67 | AGATCAAT | 0.0432 % of ANNNNAAN 8-mers
68 | ACGGAAAA | 0.0478 % of ANNNNAAN 8-mers
69 | AACCAAAC | 0.0236 % of ANNNNAAN 8-mers
70 | ACGTGAAA | 0.0386 % of ANNNNAAN 8-mers
71 | ACTTCAAG | 0.0236 % of ANNNNAAN 8-mers
72 | ATACGAAC | 0.0345 % of ANNNNAAN 8-mers
73 | AGGCAAAC | 0.0512 % of ANNNNAAN 8-mers
74 | AGCAGAAT | 0.0621 % of ANNNNAAN 8-mers
75 | AACAGAAA | 0.0409 % of ANNNNAAN 8-mers
76 | ACACGAAA | 0.027 % of ANNNNAAN 8-mers
77 | AGGTAAAT | 0.269 % of ANNNNAAN 8-mers
78 | ACGGCAAC | 0.0109 % of ANNNNAAN 8-mers

Target: POU1 (OCT1 POU domain);BOB1 (OBF1, OCA-B) (human;human, UniProt P14859;Q16633 260-458;1-256, |)
Assay: EMSA-SELEX-seq; with BOB1 (ternary complex band); 20 mM Tris-HCl pH 7.6, 140 mM NaCl, 10% glycerol, 0.5 mM EDTA, 0.05% Triton X-100, 0.1 mg/mL BSA, 0.1 mg/mL poly(dI-dC), 5 mM DTT, room temperature, 20 min; high values mean tight binding
Conditions: protein: recombinant;recombinant; copies: 1;1; dsDNA, one strand shown
Outline: as §1

Row | Sequence | binding signal
79 | AGCCCAAA | 0.0156 % of ANNNNAAN 8-mers
80 | AAACAAAA | 0.256 % of ANNNNAAN 8-mers
81 | ACGCAAAT | 1.27 % of ANNNNAAN 8-mers
82 | AACCGAAC | 0.0117 % of ANNNNAAN 8-mers
83 | AAGACAAA | 0.0706 % of ANNNNAAN 8-mers
84 | ATCGTAAT | 0.0679 % of ANNNNAAN 8-mers
85 | AATCTAAG | 0.062 % of ANNNNAAN 8-mers
86 | ATATTAAA | 0.131 % of ANNNNAAN 8-mers
87 | ATGTGAAG | 0.046 % of ANNNNAAN 8-mers
88 | AGAGGAAA | 0.0687 % of ANNNNAAN 8-mers
89 | ACTTAAAG | 0.0328 % of ANNNNAAN 8-mers
90 | AATCGAAA | 0.0613 % of ANNNNAAN 8-mers
91 | AAGAGAAT | 0.0738 % of ANNNNAAN 8-mers
92 | ACGGGAAG | 0.0254 % of ANNNNAAN 8-mers
93 | AGGTCAAT | 0.0437 % of ANNNNAAN 8-mers
94 | AAATTAAC | 0.188 % of ANNNNAAN 8-mers
95 | ATTGGAAC | 0.0304 % of ANNNNAAN 8-mers
96 | ACCCTAAA | 0.0137 % of ANNNNAAN 8-mers
97 | ATCGCAAT | 0.0328 % of ANNNNAAN 8-mers
98 | ACGGAAAG | 0.0406 % of ANNNNAAN 8-mers

Row | Sequence | binding signal
99 | ATGAAAAG | 0.175 % of ANNNNAAN 8-mers
100 | AGTACAAC | 0.0152 % of ANNNNAAN 8-mers
101 | AAGTAAAG | 0.0687 % of ANNNNAAN 8-mers
102 | ATTCTAAC | 0.0328 % of ANNNNAAN 8-mers
103 | AAGAGAAG | 0.0402 % of ANNNNAAN 8-mers
104 | ACATTAAA | 0.0624 % of ANNNNAAN 8-mers
105 | AACGTAAT | 0.0546 % of ANNNNAAN 8-mers
106 | AGATCAAT | 0.0355 % of ANNNNAAN 8-mers
107 | ACGGAAAA | 0.0593 % of ANNNNAAN 8-mers
108 | AACCAAAC | 0.0437 % of ANNNNAAN 8-mers
109 | ACGTGAAA | 0.0386 % of ANNNNAAN 8-mers
110 | ACTTCAAG | 0.0168 % of ANNNNAAN 8-mers
111 | ATACGAAC | 0.032 % of ANNNNAAN 8-mers
112 | AGGCAAAC | 0.157 % of ANNNNAAN 8-mers
113 | AGCAGAAT | 0.0511 % of ANNNNAAN 8-mers
114 | AACAGAAA | 0.0355 % of ANNNNAAN 8-mers
115 | ACACGAAA | 0.0386 % of ANNNNAAN 8-mers
116 | AGGTAAAT | 0.55 % of ANNNNAAN 8-mers
117 | ACGGCAAC | 0.0152 % of ANNNNAAN 8-mers

Reference: article PMC10812921, “Transcriptional Coactivator BOB1 (OBF1, OCA-B) Modulates the Specificity of DNA Recognition by the POU-Domain Factors OCT1 and OCT2 in a Monomeric Configuration”
